# Data taken from PubChem BioAssay AID1345082 (National Center for Advancing Translational Sciences (NCATS), 2018).
# Values joined by “and” are separate entries in the source; they are usually repeats but may differ in a detail not shown here. Equal values may be shown once. The whole screen tested about 94,000 compounds, of which about 4,000 (4.3%) were called active. Roughly 29% stayed inconclusive and do not appear here. The call rests on the fitted dose curve; in most records, active means well fitted inhibition curve with a large enough effect; inconclusive means small, poorly fitted or top-dose-only effect; inactive means no such curve, though single readings can be large or run the other way. For the sample, actives were picked, then their nearest neighbours and some compounds at random.
# Test: Cytotoxic Profiling in NIH 3T3 Cell Line of Diverse Libraries Using Quantitative High-Throughput Screening; further: nearly all actives have a fitted effect of over 55% in size
# Details: NIH 3T3 viability, CellTiter-Glo ATP luminescence, 48-72 h; series mostly up to 96.7 µM; activity change, negative = cytotoxicity: at the top concentration
# Outline: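 Viability of NIH 3T3 cells after 48 or 72 hr compound treatment at 37 °C was assessed by CellTiter-Glo, with luminescence imaged following a 10 min room-temperature step.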
# On the % scale 0 is the no-effect control and ±100 the full control effect; potency means the concentration at half of the fitted maximal effect.
Structure (SMILES),"activity change, negative = cytotoxicity",outcome,Potency
O=C(NC1CCCCC1)N1CCCC(Cn2c(C3CC3)nc3cccnc32)C1 (stereo not given),-7.77% (inactive),,
Cc1nc(C)c(C(=O)N2CCN(C(=O)N(C)C)[C@@H]3CS(=O)(=O)C[C@@H]32)s1,-15.2% (inactive),,
Cn1ccnc1C(=O)N1CCCCCCNC(=O)[C@@H]2C[C@@H](C(=O)N3CCc4ccccc4C3)C[C@@H]21,-13.4% (inactive),,
O=[S+]([O-])(c1cccs1)N1CCN(c2nccc(Nc3ccccc3F)n2)CC1,,,25.1 µM (active)
COc1ccc(CNC(=O)c2cccc3c2CCN3C(=O)c2ccc(F)cc2)cc1OC,,,39.8 µM (active)
COc1ccc(-c2nc3ccncc3[nH]2)cc1,,,10 µM (active) and 17.8 µM (active)
CCc1nc2c(c(-c3ccc(OC)cc3)n1)CCN(CC1CCCCC1)CC2,-2.8% (inactive),,
Cc1noc([C@@H]2CN(S(=O)(=O)c3cccs3)C[C@H]2C(N)=O)n1,-16.9% (inactive),,
Cc1cccc(-c2cccc(CN3CCC(NC(=O)Cc4ccc(F)cc4)CC3)c2)c1,,,28.2 µM (active)
Cc1noc([C@H]2CCN(Cc3ccccc3F)C[C@H]2NC(=O)C2CC2)n1,-6.62% (inactive),,
O=C1CCCN1CCCN1C(=O)[C@@H]2C[C@@H](O)CN2C2(CN(C3CCOCC3)C2)C1=O,-0.373% [at 174 µM] (inactive),,
CC(C)CCNC(=O)c1cnc2c(c1)N(Cc1ccccc1)CCC2,,,79.4 µM (active)
Cc1noc(-c2ccccc2OC2CCN(C(=O)c3cnccc3C)C2)n1 (stereo not given),-15.5% (inactive),,
CCN1C(=O)COC[C@@H]1C(O)c1ccc(NC(=O)Cc2ccc(OC)cc2)cc1 (stereo not given in full),,inactive [at 174 µM],
CC(C)(C)n1nnnc1C1CC2(CCOCC2)C(=O)N1Cc1ccc(F)cc1 (stereo not given),-0.724% (inactive),,
Cc1cc(N)n(CC(=O)N[C@@H]2COCC[C@@H]2OCc2c(C)noc2C)n1,-6.92% (inactive),,
O=C1CC2(CCN(C(=O)C3CCN(C(=O)c4ccccc4Cl)CC3)CC2)Oc2ccccc2N1,-8.99% (inactive),,
Cc1cc(C(=O)NCC2(COc3cccnc3)C[C@@H](O)[C@@H](O)C2)n(C)n1 (stereo not given in full),-25.3% [at 174 µM] (inactive),,
COC(=O)C1CCN(C(=O)CC[C@H]2CNC(=O)[C@@H]3[C@@H](CCN3Cc3cccs3)N2C)CC1,,inactive,
COc1cccc(CN2C(=O)OC3(CCN(C(=O)c4scnc4C)CC3)C2(C)c2cccnc2)c1 (stereo not given),,,31.6 µM (active)
Cc1nc(-c2ccccc2OC2CN(C(=O)c3ccnn3C)C2)no1,-10.8% (inactive),,
CC1=C[C@@H](CNC(C)C)[C@H](C(C)C)C[C@H]1Cc1nnc(-c2ccc(C)cc2)o1,,,50.1 µM (active)

Structure (SMILES),"activity change, negative = cytotoxicity",outcome,Potency
CCc1cc(=O)n(CC(=O)Nc2cccc(C(C)=O)c2)c(-c2ccccc2)n1,,,35.5 µM (active)
COc1nccnc1NC1CCN(C(=O)CCc2ccccc2)CC1,-22.2% (inactive),,
Cc1cnc(-c2cccnc2)n1C1CCN(S(=O)(=O)c2cccc(F)c2)CC1,-7.18% (inactive),,
CCn1nc(CNC(=O)C2CCC(=O)N(C3CCCC3)C2)c2ccccc21 (stereo not given),-3.82% (inactive),,
CN1CCCN(C(=O)c2ccccc2OC(F)(F)F)c2ccccc21,-29.8% (inactive),,
CCNC(=O)c1ccccc1-c1ccc(O)cc1,-8.82% (inactive),,
Cc1ccc(C)c(NC(=O)C2CC(=O)N(c3n[nH]c4cc(Br)ccc34)C2)c1 (stereo not given),-8.49% (inactive),,
CCn1ccnc1CN(C)C1CCCN(CCc2ccccc2)C1 (stereo not given),-15.6% (inactive),,
O=C(c1cccc(F)c1)N1CCC(CCOc2ccc(F)cc2)C1 (stereo not given),,,39.8 µM (active)
CN1CCC(N2CCC[C@H]2c2nc(-c3ccc(OC4CCCCC4)nc3)no2)CC1,,,28.2 µM (active)
N#Cc1ccc(CN2CCC3(COc4ncccc4[S+](=O)([O-])N3)C2)cc1 (stereo not given),-19.9% (inactive),,
CN(c1ccccc1)c1cc(=O)c2ccnc(Nc3cccc([S+](C)(=O)[O-])c3)c2o1,,,8.91 µM (active)
Cc1cccc(C(=O)N2C[C@@H](COc3ccccc3)[C@H](C(N)=O)C2)c1,-10.5% (inactive),,
COc1ccccc1-c1onc(C)c1C(=O)NCc1ccc(Cl)cc1,-28.6% (inactive),,
CC(C)CNC(=O)N1CCCC(c2nc(C(C)C)no2)CCNC(=O)CC1 (stereo not given),-8.55% (inactive),,
Cc1ccccc1OCC(=O)N1CCC2(CC1)NC(=O)N(Cc1ccccc1)C2=O,-1.63% (inactive),,
CC(=O)N[C@@H]1CN(Cc2cn[nH]c2-c2ccc(F)cc2)C[C@H]1CO,-7.37% (inactive),,
CC1=C[C@@H](CC#N)[C@H](C(C)C)C[C@H]1CC(=O)N1CCN(C)CC1,-19.7% [at 174 µM] (inactive),,
Cc1noc(C)c1CC(=O)N1CCC(c2n[nH]c(=O)n2Cc2ccc(F)cc2)CC1,-5.74% (inactive),,
CCCN(CC1CCOC1)C(=O)Nc1cc(F)ccc1F (stereo not given),-6.36% (inactive),,
O=C1CC2(CCN(C(=O)C3CCN(C(=O)Cc4ccc(F)cc4)CC3)CC2)Oc2ccccc2N1,,inactive,
COc1ccc(C2Cn3cnc(C(=O)N4CCC(C(=O)NC5CCCC5)CC4)c3CO2)cc1 (stereo not given),-13.7% (inactive),,

Structure (SMILES),"activity change, negative = cytotoxicity",outcome,Potency
COc1cccc(-c2cc(C(=O)N3CCN(C(C)=O)CC3)c3cnn(C)c3n2)c1,-17.5% (inactive),,
Cc1cc(Cl)ccc1-c1ccc(CN)cc1,,,31.6 µM (active)
COCCNC(=O)[C@@H]1CCC[C@@H](NCc2ccc(F)cc2)CN(C)C(=O)C1,-11.3% [at 174 µM] (inactive),,
O=C(NCc1ccc(F)cc1)C1COC2(CCCCC2)N1C(=O)c1ccccc1 (stereo not given),,inactive,
Cn1nc(C2CCN(C(=O)c3cccc(Cl)c3)CC2)[nH]c1=O,-6.82% [at 138 µM] (inactive),,
O=C1NC2(Cc3ccccc31)CN([S+](=O)([O-])c1cccc(C(F)(F)F)c1)C2,-11.6% (inactive),,
O=C1CC(c2ccccc2)N(Cc2ccncc2)CCCN(Cc2cccnc2)CCN1 (stereo not given),-27.4% (inactive),,
Cc1n[nH]c(C)c1CCC(=O)N1CCCC(c2ccc(C(=O)O)cc2)C1 (stereo not given),-7.96% (inactive),,
Nc1nc(CCCNC(=O)C2NCCc3[nH]cnc32)cs1 (stereo not given),,inactive,
Cc1cccc(Cn2c(-c3ccc(F)cc3)nc(C)c(CCO)c2=O)c1,-20.2% (inactive),,
CNC(=O)N1CCC(C2CCN(C(=O)CSC)C2)CC1 (stereo not given),-4.44% (inactive),,
Cc1ccc(Nc2ccnc(N3CCCC3C(=O)N3CCC(Cc4ccccc4)CC3)n2)cc1 (stereo not given),,,20 µM (active)
CCN(CC)C(=O)[C@@H](C)C1CC[C@@]2(C)Cc3sc(N)nc3[C@@H](C)[C@@H]2[C@H]1O (stereo not given in full),-15.1% [at 174 µM] (inactive),,
Cc1cc(N2CCC(NC(=O)c3cccc(N(C)C)c3)C2=O)ccc1F (stereo not given),-13.1% (inactive),,
CN1CCC(NC[C@H]2O[C@@H]3C[C@@H](CC(=O)NCc4cnn(C)c4)O[C@@H]3[C@@H]2O)CC1,1.18% [at 174 µM] (inactive),,
CC(=O)N1CCC(NC[C@@H]2C=C(C)[C@H](Cc3nc4ccccc4n3C)C[C@H]2C(C)C)CC1,-14.2% (inactive),,
CN1[C@@H](CCC(=O)N2CCCC2)CNC(=O)[C@@H]2[C@H]1CCN2Cc1ccc(S(C)(=O)=O)cc1,3.65% (inactive),,
COc1ccc(C(=O)NC[C@@H]2C=C(C)[C@H](Cc3nnc(-c4cncn4C)o3)C[C@H]2C(C)C)cc1,,,25.1 µM (active)
CCn1ccc(C(=O)NCC2CCCCC(=O)N2)n1 (stereo not given),-4.36% (inactive),,
COc1cccc(CC(=O)N2CCC(N3C(=O)CCC3C(=O)NCc3ccccc3)CC2)c1 (stereo not given),-14.4% (inactive),,
COCCNC(=O)N1CCc2nn(Cc3ccccc3)c(=O)n2CC1,,inactive,
